# The full list was thinned out, with the strongest signals kept by preference.
# B1: FBG5 (Homo sapiens), Q8NI29 (protein)
# chain: MGASVSRGRAARVPAPEPEPEEALDLSQLPPELLLVVLSHVPPRTLLGRCRQVCRGWRALVDGQALWLLILARDHGATGRALLHLARSCQSPARNARPCPLGRFCARRPIGRNLIRNPCGQEGLRKWMVQHGGDGWVVEENRTTVPGAPSQTCFVTSFSWCCKKQVLDLEEEGLWPELLDSGRIEICVSDWWGARHDSGCMYRLLVQLLDANQTVLDKFSAVPDPIPQWNNNACLHVTHVFSNIKMGVRFVSFEHRGQDTQFWAGHYGARVTNSSVIVRVRLS
# Experiments:
# Assay in all cases: glycan array binding signal (z-score within array); higher = stronger binding
# Details in all cases: glycan notation: IUPAC condensed, linker removed
# [1] = target: Fuc(a1-2)Gal(b1-3)GalNAc(b1-3)Gal(b1-4)Glc
# Outline: (§1)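 The binding signal is a Z-score computed within each array and averaged over linkers. Arrays of the same protein sequence at different concentrations or buffers were also averaged together. Data originate from 3228 arrays in the Consortium for Functional Glycomics database, kept only where the protein sequence was available.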
# [2] = target: Fuc(a1-2)[Gal(a1-4)]Gal(b1-4)GalNAc
# Outline: as §1
# [3] = target: Fuc(a1-2)[GalNAc(a1-3)]Gal(b1-4)Glc
# Outline: as §1
# Fuc(a1-3)GlcNAc = target: Fuc(a1-3)GlcNAc
# Outline: as §1
# [4] = target: Gal(b1-3)[Fuc(a1-4)]GlcNAc(b1-3)Gal(b1-4)[Fuc(a1-3)]GlcNAc
# Outline: as §1
# [5] = target: Gal(b1-4)GlcNAc(b1-2)Man(a1-3)[Gal(b1-4)GlcNAc(b1-2)Man(a1-6)]Man(b1-4)GlcNAc(b1-4)GlcNAc
# Outline: as §1
# Gal3S(b1-4)Glc6S = target: Gal3S(b1-4)Glc6S
# Outline: as §1
# Gal3S6S(b1-4)GlcNAc = target: Gal3S6S(b1-4)GlcNAc
# Outline: as §1
# Gal3S6S(b1-4)GlcNAc6S = target: Gal3S6S(b1-4)GlcNAc6S
# Outline: as §1
# Gal6S(b1-4)Glc6S = target: Gal6S(b1-4)Glc6S
# Outline: as §1
# GlcNAc(b1-3)Gal = target: GlcNAc(b1-3)Gal
# Outline: as §1
# [6] = target: GlcNAc(b1-4)Gal(b1-4)GlcNAc
# Outline: as §1
# [7] = target: Man(a1-2)Man(a1-3)[Man(a1-6)]Man(a1-6)[Man(a1-2)Man(a1-3)]Man(b1-4)GlcNAc(b1-4)GlcNAc
# Outline: as §1
# Man(b1-4)GlcNAc = target: Man(b1-4)GlcNAc
# Outline: as §1
# [8] = target: Neu5Ac(a2-3)Gal(b1-3)GlcNAc
# Outline: as §1
# [9] = target: Neu5Ac(a2-3)Gal(b1-3)GlcNAc(b1-3)Gal(b1-4)GlcNAc
# Outline: as §1
# [10] = target: Neu5Ac(a2-3)Gal(b1-4)[Fuc(a1-3)]GlcNAc
# Outline: as §1
# [11] = target: Neu5Ac(a2-3)Gal(b1-4)[Fuc(a1-3)]GlcNAc(b1-3)Gal
# Outline: as §1
# [12] = target: Neu5Ac(a2-6)Gal(b1-4)GlcNAc
# Outline: as §1
# [13] = target: Neu5Gc(a2-6)Gal(b1-4)GlcNAc
# Outline: as §1
binder,measurement,setting,value
B1,glycan array binding signal (z-score),[1],-0.166
same,glycan array binding signal (z-score),[2],-0.19
same,glycan array binding signal (z-score),[3],0.967
same,glycan array binding signal (z-score),Fuc(a1-3)GlcNAc,0.417
same,glycan array binding signal (z-score),[4],-0.217
same,glycan array binding signal (z-score),[5],-0.102
same,glycan array binding signal (z-score),Gal3S(b1-4)Glc6S,0.206
same,glycan array binding signal (z-score),Gal3S6S(b1-4)GlcNAc,-0.009
same,glycan array binding signal (z-score),Gal3S6S(b1-4)GlcNAc6S,2.32
same,glycan array binding signal (z-score),Gal6S(b1-4)Glc6S,0.548
same,glycan array binding signal (z-score),GlcNAc(b1-3)Gal,-0.119
same,glycan array binding signal (z-score),[6],-0.095
same,glycan array binding signal (z-score),[7],-0.112
same,glycan array binding signal (z-score),Man(b1-4)GlcNAc,-0.205
same,glycan array binding signal (z-score),[8],-0.161
same,glycan array binding signal (z-score),[9],-0.162
same,glycan array binding signal (z-score),[10],-0.231
same,glycan array binding signal (z-score),[11],-0.244
same,glycan array binding signal (z-score),[12],-0.219
same,glycan array binding signal (z-score),[13],-0.248

# Source: the supplement of paper PMC8728848
